This passage reports AbsAC35 results from ChEMBL document CHEMBL1201862, “PubChem BioAssay data set” (2004).

Each structure is given as a SMILES string. Among all 1,500 compounds or so, about 140 (9.3%) were called active. No rule for the calls is given here. The sample as a whole holds a higher share of actives than the screen did.
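Also: actives lower the AlphaScreen signal from the preloaded product and count as artifacts.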

The test can be described thus: false positives in methylated H4 peptide AlphaScreen detection – biochemical, cherry-picked samples, artefact control for NSD2 inhibitor project, dose response (AID 1053174). (Alpha assays give light when donor and acceptor beads are brought close together.)
Consider `CN(c1ccc(O)cc1)c1ccc([N+](=O)[O-])c2nonc12`, for which the AbsAC35 is 15.7 µM (active).
For `CCN(CC)c1ccc(CN2CC=C(c3ccc(F)cc3)CC2)cc1` the value was 15.3 µM (active); for `CCCCN1C(=O)/C(=C/C=C/c2ccco2)C(=O)NC1=S`, 10.6 µM (active).
For `OCC[n+]1c2ccccc2nc2ccc(N3CCOCC3)cc21` the value was 15.8 µM (active); for `CCCCCCCSc1cc(OC)c(CCNC)cc1OC`, 14.6 µM (active).
The same measure for `CN(C)c1ccc(CN2CC=C(c3ccc(F)cc3)CC2)cc1`: 15.5 µM (active).
Turning to `N/C(=N\N=C/c1ccc(-c2ccc(O)c(C(=O)O)c2)o1)N[N+](=O)[O-]`, the AbsAC35 was 19.7 µM (active).
The same measure for `CC[n+]1c(-c2ccccc2)c2cc(N)ccc2c2ccc(N)cc21`: 21.9 µM (active); for `CN(C)c1ccc(/C=C/c2cc[n+](C)c3ccccc23)cc1`: 10.6 µM (active).
